The results in this text go back to PubChem BioAssay (NCATS).

Structures are written as SMILES. Results filed as inconclusive are left out. Where a call stands in place of a potency, no number is given. The source made the active and inactive calls. Calls come from the whole dose curve; as a rule, active = well fitted inhibition curve with a large enough effect; inconclusive = small, poorly fitted or top-dose-only effect; inactive = flat fitted curve, though single readings scatter.
Potency is the fitted concentration of half-maximal effect.

The test system of the assay is CP297. Put plainly: qHTS profiling for inhibitors of Plasmodium falciparum proliferation (AID 504749). Note: nearly all actives have a fitted effect of over 60% in size. The following applies: P. falciparum in erythrocytes, SYBR Green DNA, 72 h; series mostly up to 28.7 µM. An outline of the steps: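 Parasite proliferation within erythrocytes, 72 h exposure. Endpoint: SYBR Green I fluorescence after overnight lysis at room temperature. Controls: 0.29 uM artemisinin, DMSO.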
For orientation: In qHTS, concentration-response curves come from the screen itself.
Regarding `C#C[C@]1(O)CC[C@H]2[C@@H]3CCc4cc(OC)ccc4[C@H]3CC[C@@]21C`, the Potency result is “inactive”.
For `CCCCNC(=O)NS(=O)(=O)c1ccc(N)cc1`, the Potency result was “inactive”.
Regarding `Nc1ccc(C(=O)NCC(=O)O)cc1`, the Potency result is “inactive”.
The entry for `OC1C(O)C(O)C(O)C(O)C1O` (stereo not given) is “inactive”.
Take `O=S(=O)(O)c1ccc(O)cc1`: the Potency entry was “inactive”.
The entry for `COc1cc(C(=O)NCc2ccc(OCCN(C)C)cc2)cc(OC)c1OC` is “inactive”; for `COc1cc(C)nc(-n2nc(C)cc2OC)n1` it is “inactive”.
The entry for `CC(=O)Oc1ccc(C)cc1` is “inactive”; for `CC(=O)NC(=O)c1ccccc1O` it is “inactive”; for `FC(F)(F)C(F)(F)C(F)(F)C(F)(F)C(F)(F)C(F)(F)C(F)(F)C(F)(F)Br` it is “inactive”.
In the case of `c1ccc(-c2nc[nH]c2-c2ccccc2)cc1`, the Potency result was “inactive”.
For `CCNC(=O)NCc1cccc(Cl)c1`, the Potency entry is “inactive”.
Consider `O=C(O)Cc1csc(-c2ccc(Cl)cc2)n1`, for which the Potency entry is “inactive”.
Regarding `Nc1nc(-c2ccccc2)c(Br)c(=O)[nH]1`, the Potency result is “inactive”.
As to `O=c1[nH]c(=O)n([C@H]2C[C@H](O)[C@@H](CO)O2)cc1F`, the Potency result is “inactive”.
The entry for `CC(=O)Nc1ncc([N+](=O)[O-])s1` is “inactive”.
As for `Cc1cccc(C)c1NC(=O)CN1CCCCCC1`, the entry is “inactive”.
Turning to `CC[C@H](c1ccc(O)cc1)[C@@H](CC)c1ccc(O)cc1`, the Potency entry is “inactive”.
Regarding `Cc1c(-c2ccccc2)oc2c(C(=O)OCCN3CCCCC3)cccc2c1=O`, the Potency result was “inactive”.
As to `CCCCCCCCCCCCCCCCO`, the Potency result is “inactive”.
Turning to `Oc1ccccc1C=NCc1ccccc1`, the Potency entry is “inactive”.
Take `CCN(CC)CCNC(=O)COc1ccc(OC)cc1`: the Potency result is “inactive”.
As for `COc1cc(N)c(Cl)cc1C(=O)NC1CCN(Cc2ccccc2)CC1`, the entry is “inactive”.
As for `Cc1cc(NS(=O)(=O)c2ccc(N)cc2)nc(C)n1`, the entry is “inactive”; as for `CC(=O)OC[C@H]1O[C@@H](n2ncc(=O)[nH]c2=O)[C@H](OC(C)=O)[C@@H]1OC(C)=O`, “inactive”; as for `CCOc1ccccc1OCCN[C@H](C)Cc1ccc(OC)c(S(N)(=O)=O)c1`, “inactive”.
The entry for `O=C(NCCc1c[nH]c2ccccc12)c1cccnc1` is “inactive”.
For `Cc1ccccc1OCC(O)CO` (stereo not given), the Potency result was “inactive”.
On to `Cc1cc(C)cc(OCC2CNC(=O)O2)c1` (stereo not given), for which the Potency result was “inactive”.
As for `CCOc1cc(OCC)c(C(=O)CCC(=O)O)cc1OCC`, the Potency entry is “inactive”.
Turning to `N#CCC(=O)NN`, the Potency result is “inactive”.
`O=C(O)C(Cc1cc(I)c(O)c(I)c1)c1ccccc1` (stereo not given): the Potency entry is “inactive”.
As for `CCCCCCCC/C=C\CCCCCCCCN`, the entry is “inactive”; as for `CC1=C(C(=O)O)N2C(=O)[C@@H](NC(=O)[C@H](N)c3ccccc3)[C@H]2SC1`, “inactive”; as for `CCN(CC)CCNc1ccc(CO)c2sc3ccccc3c(=O)c12`, 1690 nM (active).
Regarding `Cl/C(=C\n1cncn1)c1ccc(Cl)cc1Cl`, the Potency entry was “inactive”.
As for `CCCCCCCCCCCCCCCC(=O)O`, the entry is “inactive”; as for `CC(C)CCCC(C)N` (stereo not given), “inactive”.
Turning to `CCOC(=O)c1ccc(N)cc1`, the Potency entry is “inactive”.
As to `Cc1c[nH]c2ccccc12`, the Potency entry is “inactive”.
